Where “and” joins values, the source holds several entries; their conditions need not be identical. Equal values may be shown once. Some of the results follow. Unmarked numbers belong to inactive results. Calls of active or inactive are those of the source.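 How the source made its calls, unless noted: active means activation above the solvent-only control well mean plus 3 SD, set per plate batch (cut at about 110% in these data); inactive means the rest.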

Tested on in one test: not listed separately
The test can be described thus: STAT1 signaling activators, confirmation, cell-based, HTS, luciferase reporter (AID 1262;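 active means activation above a set limit carried over from the earlier primary STAT1 screen, cut at about 140% in these data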;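 further: simple ratio to median IFN-gamma plus DMSO wells so 0% means no light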). Conditions: NIH 3T3 STAT1-luciferase reporter, IFN-gamma potentiation, luminescence; at 5.7 µM; stronger effect = higher value; 100% = IFN-gamma EC80 alone, no compound.
Consider `COc1ccc2oc(-c3cccc(NC(=O)CSc4ccc(Cl)cc4)c3)nc2c1`, for which the activation (% of control) was 216% (active).

For the compound `CC(C)c1ccc(NC(=O)NC2CCCCC2)cc1`, the activation (% of control) was 191% (active).

Turning to `CC(=O)Nc1cccc(-c2cnc3ccccc3n2)c1`, the activation (% of control) was 165% (active).

With `Cc1ccc2cc3cc(C(=O)N4CCCCCC4)oc3nc2c1`, the activation (% of control) is 224% (active).

On to `CC(=O)c1sc(N/N=C\c2ccc(C)cc2)nc1C`, for which the activation (% of control) was 191% (active).

In the case of `Cc1cc2nc(SCCN3CCOCC3)[nH]c2cc1C`, the activation (% of control) was 157% (active).

Turning to `Cc1ccc(NC(=O)Nc2ccccc2)c(Br)c1`, the activation (% of control) is 171% (active).

For the compound `Cc1[nH]n(-c2ccccc2)c(=O)c1/C=N/NC(=O)c1ccoc1C`, the activation (% of control) is 120%.

For the compound `Cn1nnc2cc(C(=O)NCCC3=CCCCC3)ccc21`, the activation (% of control) was 171% (active).

On to `Cc1cccc(N=Nc2c(O)[nH]c3ccc(F)cc23)c1`, for which the activation (% of control) is 160% (active).

With `c1cnc(Nc2nc(-c3ccc4ccccc4c3)cs2)nc1`, the activation (% of control) is 208% (active).

Tested on in the next test: not listed separately
The test can be described thus: NF-kB reporter activators, TNF-alpha stimulated, counter-screen for STAT1 activator project, cell-based, HEK293T, luciferase luminescence (AID 1306;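 active means activation above the mean of solvent-only control wells plus 3 SD, set per campaign, cut at about 130% in these data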;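 further: TNF-alpha given at a submaximal dose yielding about 80% of full reporter signal; values are well signal over median control so 100% means no change and 0% no light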). Conditions: at 5.7 µM, stronger effect = higher value, 100% = TNF-alpha with vehicle only.
Consider `COc1ccc2oc(-c3cccc(NC(=O)CSc4ccc(Cl)cc4)c3)nc2c1`, for which the activation (% of control) is 140% (active).

For the compound `CC(C)c1ccc(NC(=O)NC2CCCCC2)cc1`, the activation (% of control) is 128%.

Regarding `CC(=O)Nc1cccc(-c2cnc3ccccc3n2)c1`, the activation (% of control) is 126%.

With `Cc1ccc2cc3cc(C(=O)N4CCCCCC4)oc3nc2c1`, the activation (% of control) was 120%.

For the compound `CC(=O)c1sc(N/N=C\c2ccc(C)cc2)nc1C`, the activation (% of control) is 143% (active).

On to `Cc1cc2nc(SCCN3CCOCC3)[nH]c2cc1C`, for which the activation (% of control) is 119%.

Take `Cc1ccc(NC(=O)Nc2ccccc2)c(Br)c1`: the activation (% of control) was 124%.

Consider `Cc1[nH]n(-c2ccccc2)c(=O)c1/C=N/NC(=O)c1ccoc1C`, for which the activation (% of control) is 117%.

In the case of `Cn1nnc2cc(C(=O)NCCC3=CCCCC3)ccc21`, the activation (% of control) was 117%.

For the compound `Cc1cccc(N=Nc2c(O)[nH]c3ccc(F)cc23)c1`, the activation (% of control) is 135% (active).

Turning to `c1cnc(Nc2nc(-c3ccc4ccccc4c3)cs2)nc1`, the activation (% of control) was 139% (active).

Another test concerns the target Signal transducer and activator of transcription 3 (Homo sapiens) (UniProt P40763). Kind of test: STAT3 reporter activation by STAT1 hits, confirmation, counter-screen for STAT1 activator project, U3A cells, luciferase, luminescence (AID 1316).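 Further: 0% = no luminescence and 100% = median IL-6 plus DMSO wells; higher means more STAT3 reporter activation so hits are non-selective activators.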 The conditions noted are these: IL-6, luminescence, at 5.7 µM, stronger effect = higher value, 100 = IL-6 alone, no compound effect, cells lack STAT1.
Consider `COc1ccc2oc(-c3cccc(NC(=O)CSc4ccc(Cl)cc4)c3)nc2c1`, for which the activation (% of control) is 100%.

As for `CC(C)c1ccc(NC(=O)NC2CCCCC2)cc1`, the activation (% of control) is 129% (active).

On to `CC(=O)Nc1cccc(-c2cnc3ccccc3n2)c1`, for which the activation (% of control) is 101%.

For the compound `Cc1ccc2cc3cc(C(=O)N4CCCCCC4)oc3nc2c1`, the activation (% of control) was 137% (active).

On to `CC(=O)c1sc(N/N=C\c2ccc(C)cc2)nc1C`, for which the activation (% of control) is 107%.

Turning to `Cc1cc2nc(SCCN3CCOCC3)[nH]c2cc1C`, the activation (% of control) was 121% (active).

Turning to `Cc1ccc(NC(=O)Nc2ccccc2)c(Br)c1`, the activation (% of control) is 89.8%.

On to `Cc1[nH]n(-c2ccccc2)c(=O)c1/C=N/NC(=O)c1ccoc1C`, for which the activation (% of control) is 108%.

On to `Cn1nnc2cc(C(=O)NCCC3=CCCCC3)ccc21`, for which the activation (% of control) was 119% (active).

As to `Cc1cccc(N=Nc2c(O)[nH]c3ccc(F)cc23)c1`, the activation (% of control) is 109%.

As for `c1cnc(Nc2nc(-c3ccc4ccccc4c3)cs2)nc1`, the activation (% of control) was 105%.

Tested on in the next test: not listed separately
Kind of test: growth loss of phage-infected E. coli expressing H. pylori AddAB, confirmation, AddAB inhibitor project, absorbance, E. coli V3065, T4 phage, triplicate (AID 488942;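 active means mean inhibition above a set limit taken from the earlier primary screen, cut at about 13% in these data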;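 further: higher means less bacterial growth since AddAB block lets phage replicate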). Conditions: OD, at 11.9 µM, stronger effect = higher value, T4 phage with gene 2 nonsense mutations.
In the case of `CO/N=C(\C(=O)N[C@@H]1C(=O)N2C(C(=O)O)=C(COC(C)=O)CS[C@H]12)c1csc(N)n1` (stereo in doubt), the inhibition is 99.2% (active) and 97% (active).

Consider `C=CC1=C(C(=O)O)N2C(=O)[C@@H](NC(=O)/C(=N\OCC(=O)O)c3csc(N)n3)[C@H]2SC1`, for which the inhibition was 103% (active).

With `C=CC1=C(C(=O)O)N2C(=O)[C@@H](NC(=O)/C(=N/OCC(=O)O)c3csc(N)n3)[C@H]2SC1`, the inhibition is 102% (active).

`Cn1ccc(=Nc2ccc(NC(=O)c3ccc(N=c4ccn(C)c5ccc([N+](=O)[O-])cc45)cc3)cc2)cc1`: the inhibition is 99.9% (active).

Tested on in a further test: not listed separately
The test can be described thus: growth loss of RecBCD+ E. coli with mutant T4 phage, counter-screen for AddAB inhibitor project, absorbance, V66 E. coli (AID 488955;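 active means mean inhibition above the mean of solvent-only control wells plus 3 SD, cut at about 4% in these data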;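 further: optical density read after an 18 h incubation at 37 °C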). Conditions: OD growth, at 11.9 µM, stronger effect = higher value.
As for `CO/N=C(\C(=O)N[C@@H]1C(=O)N2C(C(=O)O)=C(COC(C)=O)CS[C@H]12)c1csc(N)n1` (stereo in doubt), the inhibition is 99.5% (active) and 97.6% (active).

As for `C=CC1=C(C(=O)O)N2C(=O)[C@@H](NC(=O)/C(=N\OCC(=O)O)c3csc(N)n3)[C@H]2SC1`, the inhibition is 103% (active).

For `C=CC1=C(C(=O)O)N2C(=O)[C@@H](NC(=O)/C(=N/OCC(=O)O)c3csc(N)n3)[C@H]2SC1`, the inhibition was 100% (active).

For the compound `Cn1ccc(=Nc2ccc(NC(=O)c3ccc(N=c4ccn(C)c5ccc([N+](=O)[O-])cc45)cc3)cc2)cc1`, the inhibition is 101% (active).

Tested on in a further test: not listed separately
Kind of test: bacterial viability inhibition counter-screen, confirmation, counter-screen for AddAB inhibitor project, absorbance (AID 488956; in the data active means inhibition above about 25%). The conditions noted are these: absorbance (AddAB counterscreen), at 11.9 µM, stronger effect = higher value.
Turning to `CO/N=C(\C(=O)N[C@@H]1C(=O)N2C(C(=O)O)=C(COC(C)=O)CS[C@H]12)c1csc(N)n1` (stereo in doubt), the inhibition was 99.6% (active) and 98.1% (active).

Consider `C=CC1=C(C(=O)O)N2C(=O)[C@@H](NC(=O)/C(=N\OCC(=O)O)c3csc(N)n3)[C@H]2SC1`, for which the inhibition was 104% (active).

In the case of `C=CC1=C(C(=O)O)N2C(=O)[C@@H](NC(=O)/C(=N/OCC(=O)O)c3csc(N)n3)[C@H]2SC1`, the inhibition was 101% (active).

Consider `Cn1ccc(=Nc2ccc(NC(=O)c3ccc(N=c4ccn(C)c5ccc([N+](=O)[O-])cc45)cc3)cc2)cc1`, for which the inhibition was 101% (active).

The target in the next test is Serine protease HTRA1 (Homo sapiens) (UniProt Q92743). The test can be described thus: HTRA1 protease inhibitors, retest, confirmation, biochemical, fluorescence polarization (AID 540248;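 active means mean inhibition over three repeats above a set limit taken from the earlier primary screen, cut at about 37% in these data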;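 further: 0% = HTRA1 with DMSO and 100% = wells lacking HTRA1; inhibitors block probe binding so polarization drops and inhibition rises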). The conditions noted are these: recombinant HTRA1, FP-rhodamine activity-based probe, at 5.96 µM, stronger effect = higher value.
Take `NNc1cccc(C=Cc2ccccc2)cc1=O`: the inhibition was 47.8% (active).

On to `Cc1cc(C(=O)N/N=C/c2ccc(O)c([N+](=O)[O-])c2)c(C)n1-c1ccc(F)cc1`, for which the inhibition was 120% (active).

Turning to `CCc1ccc2c(c1)C1(NN=C(c3ccccc3)S1)C(=O)N2` (centres undefined), the inhibition was 63.9% (active).

For `NC1=CC(=O)C(=O)c2cccnc21`, the inhibition was 24.5%.

The values above are taken from PubChem BioAssay.
